# From paper PMC7819943, “Rice protein-binding microarrays: a tool to detect cis-acting elements near promoter regions in rice”
# Whole data set: some 35,000 sequences, median “fluorescence intensity (a.u.)” near 10,000, cut for the highest 2% near 52,000. Only a selection was taken, and the highest values are over-represented in it overall.
# Target: T1, OsWOX13 (Oryza sativa, UniProt Q5QMM3 1-267)
# T1 sequence: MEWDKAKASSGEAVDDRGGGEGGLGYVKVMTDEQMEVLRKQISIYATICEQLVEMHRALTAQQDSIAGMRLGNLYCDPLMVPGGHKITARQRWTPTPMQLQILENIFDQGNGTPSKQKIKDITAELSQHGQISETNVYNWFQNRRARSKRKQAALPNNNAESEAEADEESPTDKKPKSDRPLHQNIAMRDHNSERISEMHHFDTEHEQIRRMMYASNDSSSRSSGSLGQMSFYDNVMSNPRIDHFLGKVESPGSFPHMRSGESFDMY
# Test: protein-binding microarray (RPBM); PBS, 2% BSA, 51.3 ng/ul salmon testes DNA, 50 uM zinc acetate, 200 nM TF, 25 C, 1 h; high values mean tight binding
# Details: protein: recombinant; tags: N-terminal polyhistidine and DsRed monomer fusion (pET32a); label: CyDye5-dUTP incorporated in the synthesized complementary strand; 3' TTTTT single-stranded linker to array surface; dsDNA, one strand shown
# Summary of the method: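 Binding signal is reported as fluorescence intensity per feature (arbitrary units) from an Axon 4000B scanner. Incubation used 200 nM of each Ni–NTA-purified, N-terminally polyhistidine- and DsRed-fused transcription factor from E. coli BL21-CodonPlus on a double-stranded custom Agilent array for 1 h at 25 °C, with 50 µM zinc acetate in the buffer, followed by washing.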
row,Sequence,binding signal
1,TTATATTGATTTTCGTATGATTTTGGACACATAAGTACCTCGGAGTCACCTAGTGCAG,38200 fluorescence intensity (a.u.)
2,AAATGTCTTGTAGATTGATATATTACATGGAACAAAATTTCGGAGTCACCTAGTGCAG,3240 fluorescence intensity (a.u.)
3,ATTGATGATTTAATGAAACTAATTTGATATTGTAGATGTTCGGAGTCACCTAGTGCAG,48300 fluorescence intensity (a.u.)
4,TATGATTATCACAAGTAATATATAAATTATTAGTCAAGTTCGGAGTCACCTAGTGCAG,33600 fluorescence intensity (a.u.)
5,TTTAATTGTATTAACACTCGTGAGAATGATACATGAGATCCGGAGTCACCTAGTGCAG,29000 fluorescence intensity (a.u.)
6,CCTCCTCATCATGGCTTAATTAATTAATACTCCTAGCTGCCGGAGTCACCTAGTGCAG,29000 fluorescence intensity (a.u.)
7,AGCAAATTTAAATTTGATAGTATAGAATTGGTTCTGAGGTCGGAGTCACCTAGTGCAG,52400 fluorescence intensity (a.u.)
8,GAATACTGACAGTAAAGATGATTGCAGAATTAGCTCATAGCGGAGTCACCTAGTGCAG,19400 fluorescence intensity (a.u.)
9,ATAATAATTGATAGGTAACCATGATTATCGATAAAACCATCGGAGTCACCTAGTGCAG,59000 fluorescence intensity (a.u.)
10,TAATTGATGTAATTTAAATTATTCTTGGTCTTAGTGTATACGGAGTCACCTAGTGCAG,54800 fluorescence intensity (a.u.)
11,TTATTAATTATCATATTAGTAGTAGTAGTAGTAGCTAGGCCGGAGTCACCTAGTGCAG,34100 fluorescence intensity (a.u.)
12,CTTGTCAATCTACAGAGAGTCCACGAGTTAGTAGTATGTGCGGAGTCACCTAGTGCAG,8690 fluorescence intensity (a.u.)
13,TGAAATTAATTTGATGTGATAGATTTCTAGGTTTTCTTTGCGGAGTCACCTAGTGCAG,64300 fluorescence intensity (a.u.)
14,ATACTAATTACTTAATTAGTGACCAGTGATCACTTGTGTGCGGAGTCACCTAGTGCAG,45800 fluorescence intensity (a.u.)
15,CCATTACGTGATCACAGATTGATCAAGAAATGCTTGACGACGGAGTCACCTAGTGCAG,19600 fluorescence intensity (a.u.)
16,TAATAAATTTGACTAGTTATTCAACTTTGACATAAAATCCCGGAGTCACCTAGTGCAG,11500 fluorescence intensity (a.u.)
17,TAGCTGATTATTACAGATGTTGGAGGATGAATAATTGTGACGGAGTCACCTAGTGCAG,13500 fluorescence intensity (a.u.)
18,TGTTGATTGTTGTGTTTAATTGGAGATTGACTATTGAATCCGGAGTCACCTAGTGCAG,60200 fluorescence intensity (a.u.)
19,TGCTAATGGCGGCCATAGATTTGTACAAGTATCAGCTGAGCGGAGTCACCTAGTGCAG,4480 fluorescence intensity (a.u.)
20,ATTGATAACGGCAGACTAACTGATACGACAGAGATGGTCACGGAGTCACCTAGTGCAG,7620 fluorescence intensity (a.u.)
21,GTATTAATCATGTTTTATCATCTAACAACAACGAAAATACCGGAGTCACCTAGTGCAG,7970 fluorescence intensity (a.u.)

row,Sequence,binding signal
1,CAAGAAATGACTTAATTAGAAAACCTCTTTGGAGCACCCACGGAGTCACCTAGTGCAG,11000 fluorescence intensity (a.u.)
2,TAAATTGTACATGATATATGTCAAGTGTCAACGTCTGATTCGGAGTCACCTAGTGCAG,5030 fluorescence intensity (a.u.)
3,GGGACAATCAGGGATTGTATGGTTTGAAGCTGATTTTGGCCGGAGTCACCTAGTGCAG,3320 fluorescence intensity (a.u.)
4,TTAATTGTAAGTTTAACTATTGCTACTTCGCTTGCAGCGTCGGAGTCACCTAGTGCAG,13600 fluorescence intensity (a.u.)
5,CCATTAATTAATTAACCTGCAGCCTCAATTATTTGGTCTCCGGAGTCACCTAGTGCAG,57600 fluorescence intensity (a.u.)
6,AATTGATTGGACTCCACCAACATTAAAATAGTTGTTGATGCGGAGTCACCTAGTGCAG,56400 fluorescence intensity (a.u.)
7,CACGGATTATTTTGAGCAATTACCGCTCTAATCCGGGGCGCGGAGTCACCTAGTGCAG,3600 fluorescence intensity (a.u.)
8,TTACTTAATTACTATAGATAATTAGTTGATTAGTGTTACTCGGAGTCACCTAGTGCAG,45000 fluorescence intensity (a.u.)
9,AGAATAATTATTTAAGTTAAGGTGTGTCACACCCCAATCCCGGAGTCACCTAGTGCAG,25100 fluorescence intensity (a.u.)
10,GTACTTGATAGTTCAGTGATAAGGGGTGTGATTTCAACCCCGGAGTCACCTAGTGCAG,4490 fluorescence intensity (a.u.)
11,CTTAATTTAGAGTTGATTTTGGAGTTTCTTTTATCGTAGTCGGAGTCACCTAGTGCAG,39500 fluorescence intensity (a.u.)
12,GGGCCTGGTCCTGATTGGACTTCCTTATCTGTCTATCACACGGAGTCACCTAGTGCAG,10700 fluorescence intensity (a.u.)
13,TAATAATTTATTATGTGTATGTGTATGGCTAGGATACAGCCGGAGTCACCTAGTGCAG,16500 fluorescence intensity (a.u.)
14,ATGATTAGAGAGAATGGGTTTAGTTATTTGTTGATCCACACGGAGTCACCTAGTGCAG,29400 fluorescence intensity (a.u.)
15,ACAATGATTGGGTCTTAAGATTTTCTTTAATTATTCGACGCGGAGTCACCTAGTGCAG,58300 fluorescence intensity (a.u.)
16,ACTGATTGACGTTTCTCATAACTAAAATATAGGTATTGTGCGGAGTCACCTAGTGCAG,60900 fluorescence intensity (a.u.)
17,AATATTTATGTTAATTATATATAGCTAATTATGATAATAGCGGAGTCACCTAGTGCAG,18800 fluorescence intensity (a.u.)
18,TGTCAGATTGGATGGATTGTGCTACTGTACATGCATAGTGCGGAGTCACCTAGTGCAG,37000 fluorescence intensity (a.u.)
19,AAAATTTAATTGATTATATGCTAATAACTTTCTTGTTTTGCGGAGTCACCTAGTGCAG,51600 fluorescence intensity (a.u.)
20,ATGTAAATCAATTGTTTAGTGTTGGATCTATAAGCAACATCGGAGTCACCTAGTGCAG,4370 fluorescence intensity (a.u.)
21,CGTCCGTCATTGATTATGCCAGATCATAGCTGTACGTCGTCGGAGTCACCTAGTGCAG,21300 fluorescence intensity (a.u.)
